Records with an inconclusive call do not appear. Values without a mark were called inactive. Activity calls are given as the source filed them. The call rests on the fitted dose curve; in most records, active means well fitted cell-killing curve with a large enough effect; inconclusive means small, poorly fitted or top-dose-only effect, or effect the other way; inactive means no such curve, though single readings can be large or run the other way.

As usually defined, the viability is a read-out of living cells in per cent, often relative to untreated cells.
Potency means the concentration at half of the fitted maximal effect.

The nature of the first test: Quantitative High-Throughput drug screen in 47 multiple myeloma cell lines against the NCATS MIPE library collection: OPM1_PLB cell viability assay (AID 1918989). Further: nearly all actives have a fitted effect of over 40% in size. The note with it: CellTiter-Glo, 48 h; series mostly up to 45.8 µM; viability (% of control): at the top concentration. The method in brief: (§1)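 ATP-based CellTiter-Glo luminescence after 48 h drug exposure (37 °C, 5% CO2) of 500 myeloma cells per well. DMSO-only wells set 100% viability, media-only wells 0%; MIPE 4.0 library added by pin tool.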
For orientation: ATP-based viability assays read luminescence as a measure of living cells.
As for `COc1ccc(-c2cc3c(C)nc(N)nc3n(C3CCC(OCCO)CC3)c2=O)cn1` (stereo not drawn), the Potency was 46.9 nM (active).

Take `Cc1ccc(NC(=O)C2(c3ccc4c(c3)OC(F)(F)O4)CC2)nc1-c1cccc(C(=O)O)c1`: the Potency was 148 nM (active).

As to `C#Cc1cccc(Nc2ncnc3cc(OC)c(OCCCCCCC(=O)NO)cc23)c1`, the Potency is 264 nM (active).

As to `Cc1cc(N2CCOCC2)cc2[nH]c(-c3c(NC[C@@H](O)c4cccc(Cl)c4)cc[nH]c3=O)nc12`, the Potency was 469 nM (active).

Take `CC1(O)CC(c2nc(-c3ccc4ccc(-c5ccccc5)nc4c3)c3c(N)nccn23)C1` (stereo not drawn): the Potency is 18700 nM (active).

As to `Nc1ncnc2c1c(-c1cnc3[nH]ccc3c1)nn2C1CCCC1`, the Potency was 590 nM (active).

For the molecule `CCN(CC)CCCCNc1ncc2cc(-c3cc(OC)cc(OC)c3)c(NC(=O)NC(C)(C)C)nc2n1`, the Potency was 14800 nM (active).

Consider `CCOc1ccccc1OCCNC(C)Cc1ccc(OC)c(S(N)(=O)=O)c1` (stereo not drawn), for which the “viability (% of control)” value was 118%.

Turning to `C[C@@]12O[C@@H](C[C@]1(O)CO)n1c3ccccc3c3c4c(c5c6ccccc6n2c5c31)CNC4=O`, the Potency was 264 nM (active).

As to `CN(C)CC=CC(=O)Nc1cc2c(Nc3ccc(F)c(Cl)c3)ncnc2cc1O[C@H]1CCOC1`, the Potency was 3720 nM (active).

`O=c1[nH]nc(Sc2ncc([N+](=O)[O-])s2)n1-c1ccc2c(c1)OCCO2`: the Potency is 2090 nM (active).

In the case of `COc1cc2c(NC3CCN(C(C)C)CC3)nc(C3CCCCC3)nc2cc1OCCCN1CCCC1`, the Potency is 3320 nM (active).

Consider `O=C(Nc1cc(C(F)(F)F)cc(C(F)(F)F)c1)c1cc(Cl)ccc1O`, for which the Potency is 833 nM (active).

Turning to `Cn1cc(-c2[nH]c3cc(NC(=O)[C@H](N)C4CCCCC4)cc4c3c2C=NNC4=O)cn1`, the Potency was 1180 nM (active).

For the molecule `O=C(C=Cc1cccc(S(=O)(=O)Nc2ccccc2)c1)NO`, the Potency was 1910 nM (active).

Take `CC1(C)CCC(c2ccc(Cl)cc2)=C(CN2CCN(c3ccc(C(=O)NS(=O)(=O)c4ccc(N[C@H](CCN5CCOCC5)CSc5ccccc5)c(S(=O)(=O)C(F)(F)F)c4)cc3)CC2)C1`: the Potency is 5260 nM (active).

Regarding `CNC(=O)c1ccc(N2C(=S)N(c3cnc(C#N)c(C(F)(F)F)c3)C(=O)C23CCC3)cc1F`, the Potency is 2640 nM (active).

In the case of `C=CC(=O)Nc1cccc(Oc2nc(Nc3ccc(N4CCN(C)CC4)cc3OC)ncc2Cl)c1`, the Potency was 662 nM (active).

Consider `COc1ccc(-n2nc(C(N)=O)c3c2C(=O)N(c2ccc(N4CCCCC4=O)cc2)CC3)cc1`, for which the “viability (% of control)” value is 141%.

Regarding `OCc1ccc(-c2ccc(-c3ccc(CO)s3)o2)s1`, the Potency was 6620 nM (active).

In the case of `c1nc2nc(Nc3ccc(N4CCOCC4)cc3)nc(NC3CCCCC3)c2[nH]1`, the Potency was 4690 nM (active).

For the molecule `COc1cc(OC2CCN(C)CC2)ccc1Nc1ncc2c(n1)n(C1CCCC1)c(=O)n2C`, the Potency was 7430 nM (active).

Another test is described as follows: Quantitative High-Throughput drug screen in 47 multiple myeloma cell lines against the NCATS MIPE library collection: SKMM1_PLB cell viability assay (AID 1919863). Further: nearly all actives have a fitted effect of over 35% in size. The settings on record: SKMM1 myeloma viability, CellTiter-Glo ATP, 48 h; viability: stronger effect = lower value. The method in brief: as §1
`CCc1c2c(nc3ccc(O)cc13)-c1cc3c(c(=O)n1C2)COC(=O)[C@]3(O)CC`: the Potency is 469 nM (active).

With `O=C(O)[C@H](Cc1c[nH]c2ccccc12)N1C(=O)c2ccccc2C1=O`, the viability is 111%.

On to `O=C(O)c1ccc2cc(-c3ccc(O)c(C45CC6CC(CC(C6)C4)C5)c3)ccc2c1`, for which the Potency is 4180 nM (active).

Take `CC(NCc1ccc2c(c1)nc(NC(=O)c1ccc(-c3cn[nH]c3)s1)n2CC(C)(C)O)C(C)(C)C` (stereo not drawn): the Potency was 743 nM (active).

As to `Nc1cc(C(F)(F)F)c(-c2cc(N3CCOCC3)nc(N3CCOCC3)n2)cn1`, the Potency was 662 nM (active).

Take `COc1cc2nccc(Oc3ccc(NC(=O)C4(C(=O)Nc5ccc(F)cc5)CC4)cc3)c2cc1OC`: the Potency was 16600 nM (active).

Regarding `CCCCc1nc2cc(C=CC(=O)NO)ccc2n1CCN(CC)CC`, the Potency is 590 nM (active).

With `CC(=O)OCC(=O)[C@@]1(O)[C@H](C)C[C@H]2[C@@H]3C=C(C)C4=Cc5c(cnn5-c5ccccc5)C[C@]4(C)[C@@H]3[C@@H](O)C[C@@]21C`, the Potency is 18700 nM (active).

`CCn1cc(-c2ccnc3[nH]c(-c4cccc(CN(C)C)c4)cc23)c(-c2ccc(NC(=O)N(C)C)cc2)n1`: the Potency is 18700 nM (active).

For the molecule `O=C(c1ccc(Nc2nccc(-c3cc4ccccc4s3)n2)cc1)N1CCC(N2CCCC2)CC1`, the Potency was 23500 nM (active).

As to `Nc1ncnc2c1c(-c1cccc(OCc3ccccc3)c1)cn2C1CC(CN2CCCC2)C1` (stereo not drawn), the Potency is 20900 nM (active).

Another test can be described thus: Quantitative High-Throughput drug screen in 47 multiple myeloma cell lines against the NCATS MIPE library collection: U266_ATCC cell viability assay (AID 1919864). Further: nearly all actives have a fitted effect of over 35% in size. The note with it: U266 myeloma viability, CellTiter-Glo ATP luminescence, 48 h; series mostly up to 45.8 µM; viability (% of DMSO control): at the top concentration. The essentials:
as §1
As to `COc1ccc(-c2cc3c(C)nc(N)nc3n(C3CCC(OCCO)CC3)c2=O)cn1` (stereo not drawn), the Potency is 264 nM (active).

In the case of `CCc1c2c(nc3ccc(O)cc13)-c1cc3c(c(=O)n1C2)COC(=O)[C@]3(O)CC`, the Potency is 743 nM (active).

With `Cc1ccc(NC(=O)C2(c3ccc4c(c3)OC(F)(F)O4)CC2)nc1-c1cccc(C(=O)O)c1`, the Potency was 29.6 nM (active).

As for `C#Cc1cccc(Nc2ncnc3cc(OC)c(OCCCCCCC(=O)NO)cc23)c1`, the Potency was 105 nM (active).

Consider `CC(NCc1ccc2c(c1)nc(NC(=O)c1ccc(-c3cn[nH]c3)s1)n2CC(C)(C)O)C(C)(C)C` (stereo not drawn), for which the Potency was 332 nM (active).

`Cc1cc(N2CCOCC2)cc2[nH]c(-c3c(NC[C@@H](O)c4cccc(Cl)c4)cc[nH]c3=O)nc12`: the Potency was 2640 nM (active).

As for `Nc1cc(C(F)(F)F)c(-c2cc(N3CCOCC3)nc(N3CCOCC3)n2)cn1`, the Potency is 4690 nM (active).

For `Nc1ncnc2c1c(-c1cnc3[nH]ccc3c1)nn2C1CCCC1`, the Potency was 14800 nM (active).

For the molecule `CCN(CC)CCCCNc1ncc2cc(-c3cc(OC)cc(OC)c3)c(NC(=O)NC(C)(C)C)nc2n1`, the Potency was 18700 nM (active).

With `CCOc1ccccc1OCCNC(C)Cc1ccc(OC)c(S(N)(=O)=O)c1` (stereo not drawn), the “viability (% of DMSO control)” value was 125%.

As to `COc1cc2nccc(Oc3ccc(NC(=O)C4(C(=O)Nc5ccc(F)cc5)CC4)cc3)c2cc1OC`, the Potency was 20900 nM (active).

In the case of `C[C@@]12O[C@@H](C[C@]1(O)CO)n1c3ccccc3c3c4c(c5c6ccccc6n2c5c31)CNC4=O`, the Potency was 2090 nM (active).

For the molecule `CN(C)CC=CC(=O)Nc1cc2c(Nc3ccc(F)c(Cl)c3)ncnc2cc1O[C@H]1CCOC1`, the Potency is 20900 nM (active).

For the molecule `O=c1[nH]nc(Sc2ncc([N+](=O)[O-])s2)n1-c1ccc2c(c1)OCCO2`, the Potency is 2640 nM (active).

`COc1cc2c(NC3CCN(C(C)C)CC3)nc(C3CCCCC3)nc2cc1OCCCN1CCCC1`: the Potency is 2960 nM (active).

Consider `O=C(Nc1cc(C(F)(F)F)cc(C(F)(F)F)c1)c1cc(Cl)ccc1O`, for which the Potency was 1480 nM (active).

On to `CCCCc1nc2cc(C=CC(=O)NO)ccc2n1CCN(CC)CC`, for which the Potency was 935 nM (active).

For the molecule `Cn1cc(-c2[nH]c3cc(NC(=O)[C@H](N)C4CCCCC4)cc4c3c2C=NNC4=O)cn1`, the Potency is 18700 nM (active).

Turning to `O=C(C=Cc1cccc(S(=O)(=O)Nc2ccccc2)c1)NO`, the Potency is 2700 nM (active).

Consider `CC(=O)OCC(=O)[C@@]1(O)[C@H](C)C[C@H]2[C@@H]3C=C(C)C4=Cc5c(cnn5-c5ccccc5)C[C@]4(C)[C@@H]3[C@@H](O)C[C@@]21C`, for which the Potency is 7430 nM (active).

In the case of `CC1(C)CCC(c2ccc(Cl)cc2)=C(CN2CCN(c3ccc(C(=O)NS(=O)(=O)c4ccc(N[C@H](CCN5CCOCC5)CSc5ccccc5)c(S(=O)(=O)C(F)(F)F)c4)cc3)CC2)C1`, the Potency was 14800 nM (active).

In the case of `CCn1cc(-c2ccnc3[nH]c(-c4cccc(CN(C)C)c4)cc23)c(-c2ccc(NC(=O)N(C)C)cc2)n1`, the Potency was 14800 nM (active).

`O=C(c1ccc(Nc2nccc(-c3cc4ccccc4s3)n2)cc1)N1CCC(N2CCCC2)CC1`: the Potency is 14800 nM (active).

Regarding `CNC(=O)c1ccc(N2C(=S)N(c3cnc(C#N)c(C(F)(F)F)c3)C(=O)C23CCC3)cc1F`, the Potency was 662 nM (active).

With `C=CC(=O)Nc1cccc(Oc2nc(Nc3ccc(N4CCN(C)CC4)cc3OC)ncc2Cl)c1`, the Potency was 23500 nM (active).

Regarding `OCc1ccc(-c2ccc(-c3ccc(CO)s3)o2)s1`, the Potency was 3320 nM (active).

As to `c1nc2nc(Nc3ccc(N4CCOCC4)cc3)nc(NC3CCCCC3)c2[nH]1`, the Potency is 16600 nM (active).

On to `COc1cc(OC2CCN(C)CC2)ccc1Nc1ncc2c(n1)n(C1CCCC1)c(=O)n2C`, for which the Potency was 14800 nM (active).

As for `Nc1ncnc2c1c(-c1cccc(OCc3ccccc3)c1)cn2C1CC(CN2CCCC2)C1` (stereo not drawn), the Potency was 16600 nM (active).

For the molecule `CC(C)c1cc(C(=O)N2Cc3ccc(CN4CCN(C)CC4)cc3C2)c(O)cc1O`, the Potency was 209 nM (active).

(Values after PubChem BioAssay (NCATS).)
